A selection: hits, their analogues and other compounds. The true share with any hit is near 10%.
JMJD2A Tudor – JMJD2A Tudor domain (human) inhibition; O75164; AlphaScreen JMJD2A-Tudor / H3K4me3 peptide binding; Potency, µM (titrated, usually from 114 µM), usual class: inhibitors; 4.4% of 390,000 active; also: nearly all actives have a fitted effect of over 50% in size
BAZ2B block – blocks human BAZ2B. Q9UIF8. AlphaScreen BAZ2B-H3K14Ac peptide displacement. Potency, µM (doses to about 114 µM), usual class: inhibitors. 4.4% of 360,000 active. AID 504333; also: nearly all actives have a fitted effect of over 60% in size
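BAZ2B 50 nM plus b-H3(5-23)K14Ac 50 nM, PBS pH 7.4/0.01% Tween-20, 30 min RT; compound added (max 110 uM), 30 min RT; streptavidin donor/Ni-chelate acceptor beads 10 ug/mL final, 20 min dark; AlphaScreen read.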
L3MBTL1 block – L3MBTL1 (human) inhibition; Q9Y468; AlphaScreen L3MBTL1–H3K9me1 peptide binding; Potency, µM (top dose mostly 57.1 µM), most hits filed as inhibitors; 0.66% of 230,000 active; AID 485360; also: nearly all actives have a fitted effect of over 60% in size
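Displacement of a biotinylated histone H3(1-15) peptide monomethylated at Lys9 (75 nM) from L3MBTL1 (50 nM) was measured by AlphaScreen after a 30 min room-temperature compound incubation; cefsulodin titration served as intraplate control.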
G9a block – G9a (human) methyltransferase inhibition. G9a H3K9 monomethylation, AlphaScreen, 2 h. Potency, µM (highest dose often 102 µM), actives largely listed as inhibitors. 8.8% of 350,000 active. AID 504332; also: nearly all actives have a fitted effect of over 75% in size
Target sequence (Q96KQ7 913-1193 limits assumed): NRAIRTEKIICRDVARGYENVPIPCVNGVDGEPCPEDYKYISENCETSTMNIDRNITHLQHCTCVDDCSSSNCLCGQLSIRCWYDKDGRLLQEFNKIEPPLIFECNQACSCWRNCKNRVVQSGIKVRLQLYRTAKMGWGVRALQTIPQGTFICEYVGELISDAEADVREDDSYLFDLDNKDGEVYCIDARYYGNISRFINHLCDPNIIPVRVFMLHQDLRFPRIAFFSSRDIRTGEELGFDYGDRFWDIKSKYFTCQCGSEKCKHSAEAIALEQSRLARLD
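G9a (20 nM) was preincubated 15 min with compound, then reacted 2 h at room temperature with 500 nM biotin-H3K9 peptide and 20 µM SAM. Monomethyl-H3K9 detected by AlphaScreen using anti-H3K9me1 antibody.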
HP1b binding inh – inhibitors of HP1-beta chromodomain binding to methylated histone tails. AlphaScreen HP1-beta / biotin-H3K9me3 peptide binding. P83916. AID 540317. 0.56% of 390,000 active. Potency, µM (top dose mostly 114 µM), most hits filed as inhibitors; also: nearly all actives have a fitted effect of over 70% in size
Target sequence (P83916 whole entry, looked up): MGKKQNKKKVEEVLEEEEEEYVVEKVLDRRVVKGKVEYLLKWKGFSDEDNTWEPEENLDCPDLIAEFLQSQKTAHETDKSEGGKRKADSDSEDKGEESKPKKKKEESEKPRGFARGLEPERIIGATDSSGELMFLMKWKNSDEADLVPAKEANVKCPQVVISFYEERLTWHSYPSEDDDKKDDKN
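AlphaScreen: HP1-beta (50 nM) preformed 30 min with biotin-H3(1-18)K9me3 peptide (50 nM) in PBS pH 7.4, 0.01% Tween-20. Compound added for 30 min at RT, then streptavidin donor/nickel chelate acceptor beads (10 ug/mL) for 30 min.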
GLS inhibitor – inhibitors of human glutaminase (GLS) | O94925 | GLS enzymatic activity, qHTS titration | Potency, µM (titrated, usually from 45.5 µM), most hits filed as inhibitors | 0.21% of 410,000 active
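hKGA in 45 mM KH2PO4 pH 8.2, 0.02% Tween-20 with pin-transferred compounds; 1 mM L-glutamine (stock) plus glutamate oxidase/HRP/Amplex Red coupling added. Fluorescence read initially and after 30 min at RT.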
Hits are given with their value; n = inactive; u = inconclusive; x = no result shown; [ ] = remark or other dose. Calls follow the shape of the dose curve; as a rule, active = well fitted curve in the direction sought with a large enough effect; inconclusive = small, poorly fitted or top-dose-only effect, or another doubt; inactive = no such curve, though single readings can be large; an effect the other way counts as inactive or inconclusive.

SMILES	JMJD2A Tudor	BAZ2B block	L3MBTL1 block	G9a block	HP1b binding inh	GLS inhibitor
O=C(CSC1=NNC(c2ccccn2)S1)Nc1cccc(Cl)c1 (configuration not stated)	22µM	7.1µM	x	x	n	n
COc1ccc(N2CCN(C(=O)CN(c3cccc(Br)c3)S(C)(=O)=O)CC2)cc1	u	u	x	n[2.33 µM]	n	n
CC1=NN(c2ccccc2)C(=O)C1N=Nc1ccccc1 (configuration not stated)	u	3.16µM	n	0.891µM	u	n
O=C(C1CCCN(Cc2ccccc2F)C1)N1CCCCC1 (configuration not stated)	3.98µM	20µM	x	10µM	44.7µM	n
CCC1(CC)Cc2ccccc2C(=C(C#N)C#N)N1	n	n	n	n	n	n
Cc1cc(S(=O)(=O)N2CCN(c3ccc(F)cc3)CC2)ccc1-n1cnnn1	u	n	x	n	u	n
COc1ccc(NC(=O)CCc2c(C)nc3c(c2C)c(=O)n(C)c(=O)n3C)c(OC)c1	n	n	x	n	n	n
Cc1cc(CNC(=O)CC2C(=O)NCCN2CC(c2ccccc2)c2ccccc2)on1 (configuration not stated)	n	n	n	x	n	n
COc1cc(OC)c(NC(c2nnc(-c3ccccc3)o2)c2ccc(F)cc2Cl)cc1Cl (configuration not stated)	u	u	x	11µM	n	n
N#Cc1c(-n2ncnc2-c2cccc(Cl)c2)sc2c1CCCCC2	n	n	x	n	n	n
Cc1cc(C)c(NC(=O)CSc2nc3ccccc3nc2N2CCCCC2)c(C)c1	n	n	x	n	n	n
CCC(=O)Nc1nc(=S)ss1	n	u	x	8.9µM	u	n
O=[N+]([O-])c1ccccc1OCCCn1cnc2ccccc21	0.79µM	22µM	n	n	u	n
O=C(COC(=O)COc1ccccc1)Nc1ncc([N+](=O)[O-])s1	79µM	n	n	u	n	n
CCOC(=O)c1cccc(NC(=O)CCC(=O)N2CC(C)Oc3ccc(C)cc32)c1 (configuration not stated)	n	n	x	n	n	n
O=C(Nc1ccc2c(c1)OCO2)[C@@H]1[C@@H]2C(=O)N(C3CCCCC3)C(=O)[C@@H]2C2c3ccccc3C=CN21 (some centres not stated)	x	n	n	10µM	x	x
O=c1cnc2cnc(Oc3ccccc3)nc2n1CCc1ccccc1	x	x	x	n[12.7 µM]	x	x
c1ccc2c(c1)ncn2CCOCCOCCn1cnc2ccccc21	n	70.8µM	n[11.4 µM]	u	n	n
CCOc1ccc(NC(=O)Cn2c(=O)cc(C)c3c(C)nn(-c4ccc(CC)cc4)c32)cc1	n	n	x	n	n	n
O=C(/C=C/c1ccco1)Nc1ccc(-c2nc3ccccc3[nH]2)cc1	n	u	n	40µM	n	n
COc1ccc(N2CCN(C(=O)CSc3nc4[nH]ncc4c(=O)n3-c3cccc4ccccc34)CC2)cc1	n	n	x	39.8µM	n	n
COc1ccc(-n2c(=O)c(-c3cn(C)c4ccccc34)nc3cnc(N4CCOCC4)nc32)cc1	x	x	x	n[0.501 µM]	x	x
COc1ccc(C2C=C3CNS(=O)(=O)C3CC2OC(=O)c2cccc(C)c2)cc1 (configuration not stated)	n	x	x	x	n	x
O=C(c1ccco1)N1CCN(Cc2ccccc2Br)CC1	8.9µM	32µM	x	20µM	u	n
CC1CCN(c2ccc3c(c2)S(=O)(=O)c2cccc(C(=O)NCc4ccc(F)cc4)c2C3=O)CC1	n	n	n	n[2.33 µM]	n	n
COc1ccc(NC(=O)N2CCN(c3nc(-c4cccc(OC)c4)cs3)CC2)cc1	n	u	n	13µM	n	n
CCOC(=O)c1[nH]c(=S)n(Cc2ccccc2)c1C(=O)OCC	3.2µM	x	x	x	u	u
COC(=O)c1ccc(CN2CCc3ccc(NC(=O)c4ccncc4)cc3C2)cc1	n	n	x	50µM	n	n
CCOc1cc(N2CCOCC2)c(OCC)cc1NC(=O)Cc1cccc2ccccc12	u	22µM	x	3.5µM	n	n
